PfHsp90 yeast 2 = growth inhibition of yeast expressing Plasmodium Hsp90. S. cerevisiae expressing PfHsp90, BacTiter-Glo ATP, 48 h; yeast lacking PDR1 and PDR3 efflux regulators. hit rate 0.32% among 310,000. inhibition, % at 9.4 µM;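 active = every replicate shows inhibition above about 80%, whatever the replicate mean, limit read from the data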;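 also: 0% = DMSO neutral controls and 100% = 20 µM radicicol positive controls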
TIM10 inh = growth inhibitors of TIM10 yeast strain; S. cerevisiae TIM10 strain growth, BacTiter-Glo luminescence, 24 h; inhibition, % at 10 µM; hit rate 1.4% among 330,000; AID 463195;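 active = inhibition of 40% or more at the single tested concentration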;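 also: wild-type TIM10 isogenic control strain grown at permissive 25 °C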
tim10-1 inh = growth inhibitors of tim10-1 mutant yeast | S. cerevisiae tim10-1 ts strain growth, BacTiter-Glo, 24 h | inhibition, % at 20 µM | hit rate 2.2% among 330,000;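 active = inhibition of at least 40%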;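 also: mutant grown at 25 °C; 0% = DMSO wells with yeast and 100% = wells holding no yeast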
tim23-1 inh = inhibits growth of tim23-1 mutant yeast | S. cerevisiae tim23-1 growth, BacTiter-Glo luminescence, 24 h | inhibition, % at 20 µM | hit rate 1.3% among 330,000 | AID 463212;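 active = growth inhibition of the mutant yeast at or above 50%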;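 also: temperature-sensitive mutant grown at 25 °C; plate controls were DMSO-treated mutant yeast for no effect and medium wells lacking yeast for full effect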
SKKanGAS inh = SKKanGAS growth inhibition; S. pyogenes SKKanGAS, kanamycin growth, BacTiter-Glo, 6 h; inhibition, % at 7.5 µM; hit rate 1.3% among 300,000;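 active = mean replicate score, as percent of positive control median, at least 50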;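 also: strain carries kanamycin resistance gene driven by streptokinase promoter and grows in 40 µg/ml kanamycin; loss of luminescence reflects streptokinase promoter inhibition or plain growth inhibition; 0% = median of DMSO wells and 100% = positive control at its reference dose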
NALP3 yeast inh = blocks the NALP3 inflammasome reconstituted in yeast. inhibition, % at 10 µM. hit rate 0.39% among 330,000. Yeast reconstituted NLRP3/ASC/caspase-1, beta-gal luminescence, 24 h;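 active = inhibition of 50% or more; inactive = inhibition below 50%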;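 also: plate controls were induced DMSO wells for no effect and uninduced yeast grown without galactose for full effect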
Numbers without * were called inactive; x = no result shown. Sampled rows, rich in hits. Any-hit rate of the full collection: about 4.5%.

SMILES | PfHsp90 yeast 2 | TIM10 inh | tim10-1 inh | tim23-1 inh | SKKanGAS inh | NALP3 yeast inh
CC1CCCCC1NC(=O)c1ccc(NS(=O)(=O)c2ccc3[nH]c(=O)[nH]c3c2)cc1 (stereo not given) | x | 1.1 | 8.0 | -0.6 | -5.9 | 1.9
CC(=O)N1CCN(S(=O)(=O)c2cccc(C(=O)OCc3cccc(F)c3)c2)CC1 | -7.8 | 21.5 | 31.7 | 37.3 | x | 4.0
O=C(CCC(=O)Nc1cccc(Cl)c1)N/N=C/c1cc([N+](=O)[O-])ccc1O | -0.9 | 7.5 | 9.0 | -15.5 | 99.7* | 29.3
Cc1no[n+]([O-])c1COc1cccc(/C=C2\N=C(c3ccccc3)OC2=O)c1 | 3.3 | 12.4 | 30.0 | 10.6 | 1.9 | 8.0
COc1cc(NC(=O)c2cc(-c3ccccc3)on2)cc(OC)c1OC | -3.1 | 20.1 | 3.2 | 31.8 | -7.8 | 22.3
O=C1C2C3C=CC(CNS(=O)(=O)c4ccccc4[N+](=O)[O-])(O3)C2C(=O)N1c1ccccc1 (stereo not given) | 110.7* | 10.1 | 22.4 | 4.7 | -2.0 | -21.0
COC(=O)C1=C(C)N(c2ccccc2)/C(=C/c2ccco2)C1=O | 2.9 | 22.0 | 3.9 | 28.2 | 6.9 | 19.7
COc1ccc(CNCC(O)(c2ccc(Cl)cc2)c2ccc(Cl)cc2)cc1OC | x | 8.0 | 16.0 | 23.7 | x | 17.8
Cc1cccc(N(C(=O)c2snc(C(N)=O)c2N)C(C(=O)NC2CCCC2)c2ccco2)c1 (stereo not given) | 4.4 | 16.5 | -1.4 | 8.3 | 3.8 | 9.8
COc1ccc(N=c2cc(-c3ccc(O)cc3)oc3ccccc23)cc1 | -1.6 | 31.1 | 39.9 | 47.1 | -1.2 | 6.7
Cc1cc(/C=C2\SC(=S)NC2=O)c(C)n1-c1ccc(O)cc1 | 96.7* | 16.5 | 10.5 | 36.4 | 99.6* | 15.7
O=C(Nc1ccc2oc(=O)ccc2c1)c1cc2ccccc2o1 | -14.8 | 11.7 | 3.8 | 19.1 | 0.7 | -15.5
Cc1oc2ccc(O)cc2c1C(=O)c1ccc(Br)cc1 | -24.4 | -40.8 | 10.6 | 39.9 | -1.7 | 37.5
O=C(NC(=O)C(F)(F)F)Nc1ccc(S(=O)(=O)Nc2nccs2)cc1 | -5.2 | -1.3 | 5.9 | 9.4 | -3.6 | 21.5
CC(C)Sc1cc(N2CCCC2)nc(-c2ccccc2)n1 | -1.4 | 10.0 | 7.0 | 13.3 | 68.6* | 16.2
O=C(CN1c2ccccc2Sc2ccccc21)NNC(=O)Nc1cccc(Cl)c1 | -27.5 | 10.9 | 22.9 | 28.7 | 49.9* | -2.8
COc1ccc(CNCC(O)(c2ccc(Cl)cc2)c2ccc(Cl)cc2)cc1 | 28.6 | 16.4 | -3.3 | 28.2 | 59.2* | 39.7
Cc1ccc2nc(NNC(=O)c3ccc(S(=O)(=O)N4CCc5ccccc5C4)cc3)sc2c1 | 10.5 | -25.3 | -10.4 | 23.4 | 79.4* | -1.4
NC(=O)N/N=C/c1ccc2cccc(OCc3ccccc3)c2n1 | x | 13.8 | -2.1 | 22.4 | -2.4 | 13.1
CNC(=S)N1CCN(c2c(F)cc3c(=O)c(C(=O)O)cn(C4CC4)c3c2OC)CC1C (stereo not given) | -33.3 | 16.5 | 8.1 | -0.7 | 104.1* | 4.1
Cc1ccc(N2C(=O)C3C4C=CC(CNC(=S)N5CCN(c6ccccn6)CC5)(O4)C3C2=O)cc1 (stereo not given) | 104.0* | 3.0 | 15.8 | 1.8 | 2.4 | 22.1
O=C(Nc1cc([N+](=O)[O-])ccc1O)c1cccc(NC(=O)c2ccco2)c1 | -14.6 | -0.7 | 1.2 | 7.2 | 52.9* | 18.4
CCCCN(CC)CCCNC(=O)c1cc2cc3ccc(C)cc3nc2o1 | -29.5 | 32.3 | 25.4 | 22.6 | -1.8 | 7.8
Cc1cccc(C2=NN(c3ccccc3)[C@@H](C(=O)N3CCOC3=O)[C@@H]2C)c1 | -9.3 | 9.0 | 14.6 | 39.3 | x | x
Cc1nc2ccccc2c(=O)n1/N=C/c1ccc2ccccc2c1O | 31.6 | 16.1 | 8.0 | 12.3 | 54.9* | -1.1
SMILES | PfHsp90 yeast 2 | TIM10 inh | tim10-1 inh | tim23-1 inh | SKKanGAS inh | NALP3 yeast inh
COc1cc(/C=N/Nc2nc(Nc3ccccc3)nc(-n3nc(C)cc3C)n2)cc(OC)c1OC | -31.2 | 14.5 | 25.8 | 3.5 | 75.0* | -3.7
C[C@@H]1CN(c2c(F)c(F)c3c(=O)c(C(=O)O)cn(C4CC4)c3c2F)C[C@H](C)N1 | -2.0 | -3.8 | 10.1 | 9.2 | 64.6* | 17.0
CCN1CCCC1CNC(=O)Cn1cc(C)c(=O)[nH]c1=O (stereo not given) | 5.2 | x | x | x | x | x
NC(=O)c1nsc(C(=O)N(c2ccccc2)C(C(=O)NC2CCCCC2)c2ccc(O)cc2)c1N (stereo not given) | 7.0 | 3.5 | -3.1 | 13.8 | 1.4 | 14.3
COc1cc(F)ccc1CN1CCC(n2nccc2NC(=O)C2CCOC2)CC1 (stereo not given) | -16.5 | 5.8 | -3.9 | 11.7 | 52.0* | 4.5
CC[C@@H]1C(c2ccccc2)=NN(c2ccccc2)[C@H]1C(=O)N1CCOC1=O | -29.3 | 10.4 | 21.7 | 48.3 | x | x
Cc1c(OCC(=O)C(C)(C)C)ccc2c(-c3ccccc3)cc(=O)oc12 | 96.1* | -107.5 | -28.5 | 1.9 | 1.9 | 31.5
Cc1cccc(C(=O)N2CCN(Cc3nc4sc5c(c4c(=O)[nH]3)CCCC5)CC2)c1 | 0.6 | 21.5 | 13.3 | 2.3 | 5.4 | 2.6
C/C(=N\NC(=O)c1ccc(C)cc1)c1c(C)[nH]n(-c2ccccc2)c1=O | 4.0 | -13.0 | 10.8 | 28.8 | 55.5* | 10.8
FC(F)(F)c1cc(CO[C@@H]2CCCN[C@@H]2c2ccccc2)cc(C(F)(F)F)c1 | 1.1 | 7.5 | -12.4 | -8.2 | x | 41.7
COC(=O)C(C)NC(=S)N1CCN(c2c(F)cc3c(=O)c(C(=O)O)cn(C4CC4)c3c2OC)CC1C (stereo not given) | 14.6 | 2.7 | 1.5 | -14.9 | 95.4* | -4.6
CCCCN1C(=O)/C(=C(/C#N)C(=O)N2CCCC2)c2ccccc21 | -32.8 | 27.6 | 26.2 | 36.8 | 0.4 | -10.9
O=C(NC(=S)Nc1cc([N+](=O)[O-])ccc1O)c1ccc2c(c1)OCO2 | -6.0 | 6.8 | -2.6 | 15.9 | 79.3* | 36.7
COc1ccc(C(=O)N/C(=C\c2cccc3ccccc23)C(=O)N2CCN(C)CC2)cc1 | -22.3 | 5.0 | 3.7 | 1.0 | x | 15.9
O=C(Nc1nc2ccccc2[nH]1)Nc1ccccc1F | 22.3 | 1.2 | -1.2 | 10.4 | 1.6 | 14.8
Cc1cccc2sc(NNC(=O)c3ccc(S(=O)(=O)N4CC(C)CC(C)C4)cc3)nc12 (stereo not given) | 73.1 | -11.7 | 9.2 | 32.2 | 91.7* | -4.5
COc1cc(C)c(Cc2cnc(N)nc2N)cc1OC | x | x | x | x | 52.3* | x
CCCC(=O)NC(c1ccco1)c1cc([N+](=O)[O-])c2cccnc2c1O (stereo not given) | -76.4 | 2.3 | -4.9 | -9.6 | 53.8* | 16.9
NC(=S)N=Nc1ccc(NN=C(N)N)cc1 | 6.4 | 18.6 | 10.4 | -15.2 | 105.6* | 22.1
O=C(Nc1ccc(N2CCN(C(=O)c3ccco3)CC2)c(Cl)c1)c1c(F)c(F)c(F)c(F)c1F | 14.4 | 14.5 | 26.1 | 19.5 | 50.1* | -3.1
